Experimental findings from PubChem BioAssay (NCI) are described below.

Compounds without any hit were thinned out: in the full panel of roughly 83,000, 20% have a hit.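 The endpoint reported here, percent growth, reads 100 for growth as untreated, 0 for no net growth and -100 for all cells dead.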 Values without a mark were called inactive. Calls of active or inactive are those of the source. Rule for the calls: active = growth percent below 10; inactive = the rest.

The first experiment deals with UACC-257 melanoma. The experiment can be described thus: NCI-60 one-dose screen, 48 h (100 = growth as untreated, 0 = no growth, -100 = all killed). The following applies: 10 µM unless noted.
As to `O=C1CN(c2ccccc2)C(=O)C1C(=O)Nc1ccc(Cl)c(Cl)c1` (stereo unspecified), the growth is 16.2% [100 µM].

Turning to `CN(C)CCCC1(c2ccc(F)cc2)OCc2cc(-c3ccc(C(F)(F)F)nc3)ccc21` (stereo unspecified), the growth was -31.8% (active).

In the case of `Fc1ccc(Nc2nnc(-c3ccc(Cl)cc3)o2)cc1`, the growth is 88.9%.

`C=C(C)[C@@H]1CC[C@]2(/C=N/Nc3ccncc3)CC[C@]3(C)[C@H](CC[C@@H]4[C@@]5(C)CCCNC(C)(C)[C@@H]5CC[C@]43C)[C@@H]12`: the growth is 94.7%.

As for `O=C1c2ccccc2NC(c2cn(-c3ccccc3)nc2-c2cccs2)N1Cc1ccccc1` (stereo unspecified), the growth was 103%.

Turning to `Cc1cccc(C)c1NCc1nc(-c2ccccc2)n[nH]1`, the growth is 100%.

Regarding `NC(N)=N/N=C/c1ccc(-c2ccc(-c3ccc(Cl)cn3)s2)cc1`, the growth is 109%.

As for `CCOC(=O)C1OC1(c1ccccc1)c1ccccc1` (stereo unspecified), the growth was 95.7%.

Another experiment relates to M14 melanoma. The experiment is described as above. The following applies: 10 µM unless noted.
Take `CC(=O)c1c(C)[nH]c(-c2nc3ccc(N4CCN(C)CC4)cc3[nH]2)c1-c1ccc(N(C)C)cc1`: the growth is 34.6%.

Take `CC(=O)c1c(C)[nH]c(-c2nc3ccc(N4CCN(C)CC4)cc3[nH]2)c1-c1ccc(OCC2CCOCC2)cc1`: the growth was 34.5%.

Turning to `CC/C=C\C[C@H]1CC=C2C(=O)C=C[C@@H]2CC=CCCCC(=O)O[C@@H](CCCCC)CC=C2C(=O)C=C[C@@H]2CC=CCCCC(=O)O[C@@H](CCCCC)CC=C2C(=O)C=C[C@@H]2CC=CCCCC(=O)O[C@@H](CCCCC)CC=C2C(=O)C=C[C@@H]2CC=CCCCC(=O)O1`, the growth was -3.08% [7.9 µM] (active).

On to `O=C1c2cccc3cccc(c23)C(=O)N1CC#Cc1ccc2c3c(cccc13)C(=O)N(CCN1CCNCC1)C2=O`, for which the growth is 101%.

`COc1ccc(NC(=O)c2ccc3c(c2)nc(-c2cc4ccccc4[nH]c2=O)n3-c2cc(C(C)(C)C)[nH]n2)cc1`: the growth was 96.1%.

Take `CC(=O)NC1=C(C#N)C(c2ccccc2Cl)c2c(ccc3ccccc23)O1` (stereo unspecified): the growth is 31.1%.

For `CC(C)(C)c1[nH]nc2c1C(c1cc3ccccc3[nH]c1=O)Nc1cc(C(=O)OCc3ccccc3)ccc1N2` (stereo unspecified), the growth is 55.6%.

`CC1(C)C=CC[C@]2(C)[C@H]3CC[C@@H]4[C@H]5[C@H](C(=O)/C=C/c6cccnc6)CC[C@]5(CO)CC[C@@]4(C)[C@]3(C)CC[C@@H]12`: the growth is -74.4% (active).

Take `CC1(C)[C@@H](O)CC[C@]2(C)[C@H]3CC[C@@H]4[C@H]5[C@H](C(=O)/C=C/c6ccc(C(F)(F)F)cc6)CC[C@]5(CO)CC[C@@]4(C)[C@]3(C)CC[C@@H]12`: the growth was 7.81% (active).

With `N=C(N)c1ccc(S(N)(=O)=O)cc1`, the growth is 94.7%.

Consider `C=C(C)[C@@H]1CC[C@]2(C(=O)OC)CC[C@]3(C)[C@H](CC[C@@H]4[C@@](C)(CC/C(N)=N/O)[C@H](C(=C)C)CC[C@]43C)[C@@H]12`, for which the growth was 99.1%.

In the case of `COc1ccc(-c2nc3c(c(C)nn3-c3ccc(F)cc3)c(=O)[nH]2)cc1`, the growth is 82.7%.

`CC1(C)C(=O)/C(=C\c2ccco2)C[C@]2(C)[C@H]3CC[C@@H]4[C@@H](C(=O)/C=C/c5ccco5)CC[C@@]4(C)[C@]3(C)CC[C@@H]12`: the growth was 23.9%.

Consider `CC1(C)CC[C@]2(C(=O)Nc3ccccn3)CC[C@]3(C)C(=CC[C@@H]4[C@@]5(C)C/C(=C/c6ccncc6)C(=O)C(C)(C)[C@@H]5CC[C@]43C)[C@@H]2C1`, for which the growth was 20.6%.

As to `Cc1csc(-c2ccc3c(c2)COC3(CCCN(C)C)c2ccc(F)cc2)c1` (stereo unspecified), the growth is -70.3% (active).

Consider `Cc1nc([P+](c2ccccc2)(c2ccccc2)c2ccccc2)c(Sc2sc(-c3ccccc3)nc2[P+](c2ccccc2)(c2ccccc2)c2ccccc2)o1`, for which the growth was 15.5%.

On to `O=C(O[C@@H]1Cc2c(O)cc(O)cc2O[C@@H]1c1cc(O)c(O)c(O)c1)c1cc(O)c2c(c1)OCO2`, for which the growth is 91.9%.

For `Fc1ccc2c(c1)c(-c1nc(-c3c[nH]c4ncccc34)cs1)cn2CCCN1CCCCC1`, the growth is -81% (active).

On to `O=P(O)(c1ccccc1)c1ccccc1I`, for which the growth was 90.1%.

Turning to `COc1ccc(/C=C(\C#N)c2cc3ccccc3n2S(C)(=O)=O)cc1`, the growth is 56.1%.

Regarding `CN1CCN(CCOc2ccc(-c3cnc4c(-c5cccc(F)c5)cnn4c3)cc2)CC1`, the growth was 2.02% (active).

Regarding `Cc1ccc2oc(=O)cc(-c3sc(N4CCCCC4)nc3-c3ccccc3)c2c1`, the growth is 97.3%.

Take `Cc1ccnc2c(OCc3ccccc3)cccc12`: the growth was 93.4%.

In the case of `N#CC1=C(N)Oc2ccc3ccccc3c2C1c1ccccc1` (stereo unspecified), the growth is 13.6%.

Consider `CN(C)CCCCC(C(=O)CBr)(c1ccccc1)c1ccccc1`, for which the growth is 18.8%.

Regarding `CC(=O)O[C@H]1CC[C@]2(C)[C@H]3CC=C4[C@@H]5[C@H](C)[C@@H](C)CC[C@]5(C(=O)NCCNCCNCCN)CC[C@@]4(C)[C@]3(C)CC[C@H]2C1(C)C`, the growth is 88.1%.

On to `Cc1ccc(S(=O)(=O)Nc2ccc(-c3cc(-c4cccc(F)c4)c(C#N)c(N)n3)cc2)cc1`, for which the growth was -8.83% (active).

Take `O=C1/C(=C\c2ccc(Br)o2)SC(=S)N1CCc1ccc(O)cc1`: the growth is 73.7%.

Consider `CN(C)c1ccc(-c2ccc(-c3ccc(C(=N)N)c(F)c3)s2)cc1`, for which the growth is 97.5%.

Turning to `Cc1ccc(S(=O)(=O)Nc2ccc(-c3cc(-c4cccc(F)c4)c(C#N)c(=O)[nH]3)cc2)cc1`, the growth was 81.3%.

Turning to `O=C1CN(c2ccccc2)C(=O)C1C(=O)Nc1ccc(Cl)c(Cl)c1` (stereo unspecified), the growth is 28.8% [100 µM].

With `CN(C)CCCC1(c2ccc(F)cc2)OCc2cc(-c3ccc(C(F)(F)F)nc3)ccc21` (stereo unspecified), the growth is 13.8%.

Turning to `Fc1ccc(Nc2nnc(-c3ccc(Cl)cc3)o2)cc1`, the growth is 95.4%.

Take `C=C(C)[C@@H]1CC[C@]2(/C=N/Nc3ccncc3)CC[C@]3(C)[C@H](CC[C@@H]4[C@@]5(C)CCCNC(C)(C)[C@@H]5CC[C@]43C)[C@@H]12`: the growth is 79.4%.

In the case of `O=C1c2ccccc2NC(c2cn(-c3ccccc3)nc2-c2cccs2)N1Cc1ccccc1` (stereo unspecified), the growth is 80%.

`Cc1cccc(C)c1NCc1nc(-c2ccccc2)n[nH]1`: the growth was 97.9%.

As to `NC(N)=N/N=C/c1ccc(-c2ccc(-c3ccc(Cl)cn3)s2)cc1`, the growth was 94.7%.

In the case of `CCOC(=O)C1OC1(c1ccccc1)c1ccccc1` (stereo unspecified), the growth is 107%.
